Compound activity (PubChem)
Rows were chosen to be rich in hits. Some 1.5% of all compounds tested hit in one or more screens of this group.
CCHF vOTU inh – CCHFV vOTU protease inhibition | inhibition, % at 11.5 µM | actives 0.55% (n = 370,000) | AID 651958 | Pep-AMC fluorescence; in the data active = inhibition above about 30%; note: 0% = vehicle wells with enzyme and 100% = no enzyme wells
Vc quorum ag – induces V. cholerae light production without autoinducers. V. cholerae BH1578 lux reporter, luminescence, 6 h. activation, % at 18.7 µM. AID 588436. actives 0.16% (n = 350,000); in the data active = activation mostly above about 9.7%, no sharp cut-off
PrPC surface inh – inhibitors of human cell surface prion protein PrPC; P04156; actives 0.43% (n = 370,000); inhibition, % at 13.8 µM; TR-FRET read-out; in the data active = inhibition above about 24%; note: 0% = median of the test wells and 100% = reference compound wells
DUSP3 inh – DUSP3 (human) phosphatase inhibition. inhibition, % at 13.3 µM. actives 0.52% (n = 290,000). P51452. recombinant VHR phosphatase, pNPP absorbance; in the data active = inhibition above about 50%
TcdB inh – inhibitors of Clostridioides difficile toxin B glycohydrolase. P18177. AID 652162. inhibition, % at 9.99 µM. actives 0.24% (n = 350,000). TcdB glycohydrolase enzymatic assay, plate reader; in the data active = inhibition above about 10%
SSB-PriA inh – K. pneumoniae PriA-SSBct interaction inhibition. inhibition, % at 33 µM. AID 1272365. actives 0.6% (n = 430,000). AlphaScreen SSBct-PriA binding, biotinylated peptide; in the data active = inhibition mostly above about 37%, no sharp cut-off; inactive = mostly below about 20%;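 note: plate controls were negative control peptide for no effect and reference peptide for full effect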
* = called active by the depositor; i = inactive; . = no result given; + = active, no number; ! = not confirmed by another sample.

SMILES | CCHF vOTU inh | Vc quorum ag | PrPC surface inh | DUSP3 inh | TcdB inh | SSB-PriA inh
CSc1nnc(C(C)C)c2cnn(-c3ccc(F)cc3)c12 | . | . | . | . | . | -5
NNc1nc2ccccc2c(=O)[nH]1 | . | . | . | . | . | 15
Clc1ccc(-c2nc3ccc(Cl)cn3c2Cc2ccccc2)cc1 | 4 | 0 | 1 | . | 13* | .
O=C(Cc1ccccc1)NNC1CC(=O)N(c2ccc(Cl)cc2)C1=O (stereo not drawn) | -12 | 0 | -2 | 53* | -2 | -2
Cc1ccc(OCc2nc(C#N)c(N3CCCCC3)o2)cc1 | 4 | 0 | -5 | 14 | 2 | 45*
CSc1ccccc1NC(=O)C(=O)NCC(c1ccc2c(c1)CCN2C)N(C)C (stereo not drawn) | . | . | . | . | . | 37
COC(=O)C1=CN(c2cccc(C)c2)C=C(C(=O)OC)C1c1cc(OC)c(O)c([N+](=O)[O-])c1 | -3 | i | 2 | -4 | . | 53*
N#C/C(=C/c1ccc(N2CCOCC2)o1)c1nc2ccccc2[nH]1 | 4 | i | 9 | 53* | . | 8
COCCN(Cc1ccsc1)C(=O)c1ccno1 | . | . | . | . | . | -6
CC(=O)Nc1ccc(NS(=O)(=O)c2ccc(-c3cnc(C4CC4)o3)cc2)cc1 | 8 | 0 | -6 | 6 | 2 | -3
O=C(N/N=C/c1cccc2cccnc12)c1ccncc1 | . | . | . | . | . | +
CCCn1c(C(CO)Nc2nc(C)cs2)nc2ccccc21 (stereo not drawn) | -5 | -1 | -4 | 59* | 1 | -6
O=[N+]([O-])c1ccccc1Nc1nc(-c2cccnc2)cs1 | 1 | 0 | -19 | 35 | 0 | 52*
CCOC(=O)N1CCC(c2cc(=O)n3[nH]c(C)c(-c4ccc(F)cc4)c3n2)CC1 | 7 | 0 | 1 | 24 | 1 | 55*
CCCN1CCCc2cc(CCNS(=O)(=O)c3ccc4c(c3)OCCO4)ccc21 | . | . | . | . | . | 67*
CC1(C)NC(=O)N(CC(=O)Nc2nc(-c3ccccn3)cs2)C1=O | . | . | . | . | . | 106*
COC(=O)c1ccc(C23CC4(C2)[C@H](CN(Cc2ccc(C(F)(F)F)cc2)[C@@H]4c2ccccc2)C3c2ccc(Cl)nc2)cc1 (stereo partly drawn) | 10 | . | 1 | 0 | 12* | 3
COc1cccc(C(=O)C[n+]2ccccc2C=NO)c1 | . | . | . | . | . | -1
CCn1c(C)c(/C=N/Nc2nc3ccccc3s2)c2ccccc21 | 8 | i | 0 | 31 | . | .
Cc1ccc(C(=O)Nc2nc(-c3ccccn3)cs2)cc1 | . | . | . | . | . | 78*
Oc1ccccc1-c1csc(-c2ccccc2)n1 | 6 | 0 | -5 | -8 | 2 | -180
CC(C)S(=O)(=O)c1ccc(C(=O)Nc2nc(-c3ccccn3)cs2)cc1 | . | . | . | . | . | 106*
C/C(=N\NC(N)=O)c1ccccc1 | -4 | i | 7 | 10 | 1 | .
Nc1nnc(CC(=O)NN=Cc2cc([N+](=O)[O-])ccc2O)s1 | . | . | . | . | . | 7
Cc1cccc(Nc2nc(N)c([N+](=O)[O-])c(N3CC(C)CC(C)C3)n2)c1 (stereo not drawn) | 13 | i | 0 | 3 | 1 | 50*
SMILES | CCHF vOTU inh | Vc quorum ag | PrPC surface inh | DUSP3 inh | TcdB inh | SSB-PriA inh
CCN(c1ccccc1)S(=O)(=O)c1ccc(C(=O)N(CCCN(C)C)c2nc3c(C)cccc3s2)cc1 | 12 | i | -15 | 6 | 1 | 36*!
O=C(NCc1ccccc1)c1csc(Nc2ccccc2)n1 | . | . | . | . | . | -8
O=C(CNC(=O)C1COc2ccccc2O1)NN=Cc1ccccc1Cl (stereo not drawn) | . | . | . | . | . | -4
Cc1cccc(-n2ccnc2SCC(=O)Nc2ccc([N+](=O)[O-])cc2)c1C | . | . | . | . | . | 51*
O=C(Cc1ccc(Cl)cc1)Nc1ccc(Cl)cn1 | -8 | 0 | 3 | 25 | 1 | -6
O=S(=O)(Oc1ccccc1/C=N/n1cnnc1)c1ccccc1 | -7 | 0 | -4 | 15 | 20* | .
COc1cc(/C=C/C(=O)OCC(=O)NC(=O)NC(C)C)ccc1O | -6 | 0 | 1 | 5 | 12* | -9
COCCCNC(=O)CSc1nc2cc(S(=O)(=O)N3CCCCC3)ccc2o1 | -6 | i | 6 | . | 1 | 46*
COC(=O)c1ccc2c(=O)n(CCC(=O)NCc3ccco3)c(=S)[nH]c2c1 | . | . | . | . | . | 11
COc1cc2nc(N3CCN(c4cc(C)ccc4C)CC3)nc(N)c2cc1OC | 4 | 0 | -12 | 2 | 1 | 14
Cc1nn(C)c(C)c1CCC(=O)N1CCCC(C(=O)c2cccc(OC(C)C)c2)C1 (stereo not drawn) | 10 | i | 3 | 51* | 1 | -2
O=C(COc1ccc(Cl)cc1)NCCn1ncccc1=O | . | . | . | . | . | -14
Cc1ccc(NC(=O)CC2(CC(=O)O)CCCC2)cc1 | -10 | 0 | 7 | 57* | 1 | -7
CCCC(=O)OCC(=O)Nc1ccc(Cl)cc1[N+](=O)[O-] | . | . | . | . | . | 78*
CS(=O)(=O)N(CC(=O)N1CCN(Cc2ccccc2)CC1)c1ccccc1F | 6 | i | 1 | 17 | 0 | 52*
CCOC(=O)c1ccc(NC(=O)CSc2ncc(S(=O)(=O)c3cccs3)c(N)n2)cc1 | . | . | . | . | . | 5
COc1cccc(OCc2cc(C(=O)NC3CCOCC3)no2)c1 | 7 | 0 | 9 | 6 | -1 | -22
COc1cccc2c(=O)n(CC(=O)Nc3ccc(F)cc3)ccc12 | 5 | 0 | 2 | -2 | 1 | 104*
COc1ccc(C)c2sc(N(CCCN(C)C)C(=O)c3ccc(S(=O)(=O)N4CCc5ccccc5C4)cc3)nc12 | 3 | i | -21 | . | 0 | 47*!
Cc1ccc(C(=O)Nc2ccc(N3CCCCC3)cc2)cc1 | 11 | 0 | 3 | . | 11* | -7
O=C(CSc1ccc(-c2ccncc2)nn1)N1CCCc2ccccc21 | . | . | . | . | . | 32
COc1ccc(Br)cc1CNc1ccc(O)cc1 | 25 | 0 | -11 | -1 | . | 38
CSc1ccc(CNC(=O)CSc2nccn2-c2cccc(C(=O)NCc3ccco3)c2)cc1 | . | . | . | . | . | 46*
CN1CCN(c2cc(N3CCCC3)ccc2[N+](=O)[O-])CC1 | . | . | . | . | . | 59*
Cc1ccc(C)c(-c2nnc(NC(=O)C3COc4ccccc4O3)o2)c1 (stereo not drawn) | . | . | . | . | . | -17
SMILES | CCHF vOTU inh | Vc quorum ag | PrPC surface inh | DUSP3 inh | TcdB inh | SSB-PriA inh
COc1ccc(CC(=O)Nc2cc(C)nn2-c2nc3c(cnn3-c3cccc(C)c3C)c(=O)[nH]2)cc1 | . | . | . | . | . | 60*
COc1ccc(CN2CCCC(C(=O)N3CCc4ccccc4C3)C2)cc1OC (stereo not drawn) | -10 | -7 | -3 | 59* | 1 | -27
O=C(Nc1ccc(N2CCN(C(=O)c3ccco3)CC2)cc1)c1ccc(Br)cc1 | 1 | 0 | -7 | 15 | 0 | -3
COc1ccccc1C1(C(=O)NCCC(O)c2ccc3c(c2)OCO3)CCOCC1 (stereo not drawn) | . | . | . | . | . | 0
CC(C)(C)c1cc[n+](C2=C([O-])c3ccccc3C(=O)C2=NS(=O)(=O)c2cccs2)cc1 | . | . | . | . | . | 6
Cc1ccc2sc(N3CCN(C(=O)CS(=O)(=O)c4ccccc4)CC3)nc2c1C | . | . | . | . | . | -1
COc1ccc(C(=O)C(C#N)=NNc2cccc([N+](=O)[O-])c2)cc1 | . | . | . | . | . | -1
COc1cc(-c2cc(C(=O)N3CC(Oc4cc(C)oc(=O)c4)C3)[nH]n2)cc(OC)c1OC | . | . | . | . | . | 8
